The text below walks through data of PubChem BioAssay AID1076 (NMMLSC, 2008).

The source made the active and inactive calls.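 Rule for the calls: active = cell event count below 40, meaning activity score above 60 where score is 100 minus count; inactive = the rest.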

A short description of the test: cytotoxicity in LNCaP prostate cells – cell-based, cell event count, single point, cytotoxicity control for prostate differentiation activator project, confirmation (AID 1076).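 Note: counts scatter-gated live cells after medium removal discards detached dead cells.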 The settings on record: LNCaP cell loss, flow cytometry event count, 4 d; at 100 µM; hits give low values. Background: Flow cytometry measures light scatter and fluorescence of single cells or particles in a stream.
As for `Cc1oc(-c2ccc(Cl)cc2)nc1CN1CCCC(C(=O)NCc2ccccn2)C1` (stereo unspecified), the cell event count was 34 (inactive). `CCn1c(=O)cc(SCC(=O)NCCN2CCN(Cc3ccccc3)CC2)c2ccccc21`: the cell event count was 228 (inactive).

As for `CCOC(=O)C1CCCN(C(=O)Cn2cccc2C(=O)c2ccccc2)C1` (stereo unspecified), the cell event count was 201 (inactive). Consider `COc1ccc(-c2noc(-c3cc(Cl)ccc3Cl)n2)cc1OC`, for which the cell event count is 77 (inactive).

In the case of `CCOc1ccc2ccccc2c1C(=O)N1CCN(c2ccccc2)CC1`, the cell event count is 19 (inactive). As for `Cc1ccc2[nH]c(=O)c3cc(C(=O)N(C)Cc4ccco4)sc3c2c1`, the figure is 72 (inactive). The result for `O=C(NCC1CCCO1)C1CC(c2ccc(Cl)c(Cl)c2)=NO1` (stereo unspecified) reads 85 (inactive); that for `O=C(Cc1coc(-c2ccc(F)cc2)n1)N1CCOCC1`, 217 (inactive). As for `N=c1n(CCO)c2ccccc2n1CCOc1ccc(Cl)cc1Cl`, the figure is 18 (inactive); as for `CCn1c(=N)n(CC(O)COc2cccc(C)c2)c2ccccc21` (stereo unspecified), 2 (active); as for `O=C(NCCCN1CCN(c2cccc(Cl)c2)CC1)C1CCC(=O)N1Cc1ccccc1Cl` (stereo unspecified), 12 (inactive). Regarding `CCCS(=O)(=O)N1CCCC(C(=O)NCCCN2CCN(c3cccc(Cl)c3)CC2)C1` (stereo unspecified), the cell event count was 53 (inactive). As for `COc1ccccc1N1CCN(C(=O)CCn2c(=O)[nH]c3ccsc3c2=O)CC1`, the figure is 206 (inactive); as for `Cc1oc(-c2cccc(Cl)c2)nc1CN1CCC(C(=O)NCc2ccco2)CC1`, 100 (inactive). As for `Cc1noc(/C=C/c2ccco2)c1S(=O)(=O)N1CCC(C(=O)N2CCc3ccccc3C2)CC1`, the figure is 174 (inactive); as for `CN(C(=O)c1ccccn1)c1nnc(-c2cccnc2)s1`, 168 (inactive).
